Measured values taken from PMC4336329 (PLoS ONE, 2015).
In all, about 310,000 compounds went through this assay and about 2,200 (0.71%) showed an effect of 50% or more. The effect is printed as a negative number. The full list was thinned out, with strong results kept by preference.

Biological target: human ether-à-go-go-related gene (hERG) potassium channel (human, UniProt Q12809)
Assay: primary screen, population patch clamp on CHO cells stably expressing hERG; higher = less effect of the substance

Sequence of human ether-à-go-go-related gene (hERG) potassium channel (Q12809 whole entry, looked up): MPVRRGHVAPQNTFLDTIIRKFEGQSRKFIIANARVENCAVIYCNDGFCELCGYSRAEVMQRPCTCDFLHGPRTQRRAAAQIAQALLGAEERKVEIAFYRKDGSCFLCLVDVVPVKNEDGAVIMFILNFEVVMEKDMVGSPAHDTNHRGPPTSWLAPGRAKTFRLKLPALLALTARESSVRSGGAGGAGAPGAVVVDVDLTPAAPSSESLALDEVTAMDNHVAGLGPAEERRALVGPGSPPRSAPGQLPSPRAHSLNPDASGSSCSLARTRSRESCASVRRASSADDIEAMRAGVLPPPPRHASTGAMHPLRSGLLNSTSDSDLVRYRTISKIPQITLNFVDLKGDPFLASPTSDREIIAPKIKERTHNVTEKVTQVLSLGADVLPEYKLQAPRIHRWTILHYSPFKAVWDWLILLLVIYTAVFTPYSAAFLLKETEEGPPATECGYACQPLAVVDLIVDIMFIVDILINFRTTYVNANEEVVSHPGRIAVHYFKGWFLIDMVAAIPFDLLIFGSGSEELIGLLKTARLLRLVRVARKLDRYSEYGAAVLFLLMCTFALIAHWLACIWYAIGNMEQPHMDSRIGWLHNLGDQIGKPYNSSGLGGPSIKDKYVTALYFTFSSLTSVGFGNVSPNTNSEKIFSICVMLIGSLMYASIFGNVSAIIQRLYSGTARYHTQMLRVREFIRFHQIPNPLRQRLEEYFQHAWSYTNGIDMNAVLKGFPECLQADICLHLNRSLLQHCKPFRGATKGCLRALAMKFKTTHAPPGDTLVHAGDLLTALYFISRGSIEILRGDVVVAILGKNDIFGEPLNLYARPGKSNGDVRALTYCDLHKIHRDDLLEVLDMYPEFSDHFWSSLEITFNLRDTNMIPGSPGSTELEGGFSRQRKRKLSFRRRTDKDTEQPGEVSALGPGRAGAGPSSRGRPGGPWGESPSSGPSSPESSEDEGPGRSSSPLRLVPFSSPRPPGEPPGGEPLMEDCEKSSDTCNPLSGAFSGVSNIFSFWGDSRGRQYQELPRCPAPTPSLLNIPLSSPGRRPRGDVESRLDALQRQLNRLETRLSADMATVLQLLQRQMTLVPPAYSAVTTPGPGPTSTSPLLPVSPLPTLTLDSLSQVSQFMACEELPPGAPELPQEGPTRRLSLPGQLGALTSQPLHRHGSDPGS

Row | SMILES | hERG current change (%, negative = inhibition) at 1uM [%]
1 | O=[N+]([O-])c1cccc2ccc(/C=C/c3ccc(Cl)cc3)nc12 | 1.88
2 | CCCN1C2CCCC1CC(NC(=S)Nc1cccc(C)c1)C2 (stereo not drawn) | -12.7
3 | Cc1ccc(C)c(N2CCN(C(=O)C3CCCN(S(=O)(=O)c4c(C)[nH]c(=O)[nH]c4=O)C3)CC2)c1 (stereo not drawn) | 9.86
4 | Cc1ccc(COc2coc(CN3CCN(C(=O)c4ccco4)CC3)cc2=O)cc1 | -16.4
5 | Cc1ccc(S(=O)(=O)N(CC(O)CN(C)C)c2ccccc2)cc1.Cl (stereo not drawn) | -43.8
6 | CCOC(=O)C1(Cc2ccccc2)CCN(Cc2ccc3c(c2)OCCO3)CC1 | -0.488
7 | Cc1ccc(NC(=O)NC2CC(=O)N(c3ccc4c(c3)OCCO4)C2)cc1 (stereo not drawn) | 11.3
8 | Nc1c(Sc2ccccc2)c(=O)[nH]c(=O)n1Cc1ccccc1 | -13.3
9 | COc1ccc(CNC(=O)COC(=O)CC2CC3CCC2C3)cc1OC (stereo not drawn) | 6.66
10 | COC(=O)c1cc(NC(=O)Cc2ccc(OC)cc2)cc(C(=O)OC)c1 | 14.7
11 | Cc1cc(-c2ccccc2)cc(C)[n+]1Cc1ccccc1.[O-][Cl+3]([O-])([O-])[O-] | 6.49
12 | O=C(c1cc2cc([N+](=O)[O-])ccc2oc1=O)N1CCOCC1 | 7.86
13 | Cc1noc(C)c1COC(=O)c1cccc(S(=O)(=O)N2c3ccccc3CC2C)c1 (stereo not drawn) | 10.5
14 | O=C(O)CCn1cc(C=C2C(=O)NC(=O)NC2=O)c(-c2cc3ccccc3oc2=O)n1 | 20.6
15 | COCCn1c(=O)c2c(nc3n2CC(C)CN3CCc2ccccc2)n(C)c1=O (stereo not drawn) | -9.39
16 | CC1CCN(C(CNS(=O)(=O)c2ccccc2)c2ccccc2)CC1 (stereo not drawn) | 3.61
17 | CCCCCn1c(=N)n(CC(O)COc2ccccc2OC)c2ccccc21 (stereo not drawn) | -82.8
18 | CN(C)c1cc(NC(=O)CNC(C)(C)C)c2ccccc2n1.O=C(O)C(=O)O | 2.05
19 | COc1ccccc1N1CCN(C2CCCN(C(=O)CCC(=O)N(C)C)C2)CC1 (stereo not drawn) | -3.24
20 | COc1cc2c3nnc(-c4ccc(F)cc4)c-3cn(Cc3ccc(C)cc3)c2cc1OC | 13.5
21 | CCn1ccnc1CN1CCCC(CO)(Cc2cccc(OC)c2)C1 (stereo not drawn) | -1.48

Row | SMILES | hERG current change (%, negative = inhibition) at 1uM [%]
22 | Cc1cc(N2CCN(c3ccccc3Cl)CC2)n2cc(-c3ccccc3)nc2n1 | -2.03
23 | CC(=O)N1C(=O)C2(C(C#N)=C(N)Oc3c2c(C)nn3-c2ccccc2)c2ccccc21 (stereo not drawn) | 11
24 | CCC(=O)Nc1ccc(C(=O)n2nc(C)cc2C)cc1 | 1.88
25 | CCCCN(Cc1ccccc1)C1CCN(CCc2ccccc2)CC1 | -13.4
26 | COc1cccc(NC(=O)C(NCC(C)(C)CN(C)C)c2ccccc2)c1.O=C(O)C(=O)O (stereo not drawn) | -12.7
27 | CCC(C)(C)C1CCc2[nH]nc(C(=O)O)c2C1 (stereo not drawn) | 11.9
28 | Clc1ccc(Oc2nc(N3CCOCC3)nc(N3CCOCC3)n2)c(C2CCCCC2)c1 | 10.6
29 | CC(=O)Nc1sc2c(c1C#N)CCC(C)C2 (stereo not drawn) | 11.7
30 | CCOC(=O)COc1ccc(N)cc1CC(NC(C)=O)(C(=O)OCC)C(=O)OCC | -69.6
31 | c1ccc(CSc2nncn2-c2ccccn2)cc1 | 7.05
32 | CC(C)(C)c1ccc(CSc2cnn(C(C)(C)C)c(=O)c2Cl)cc1 | 15.7
33 | O=C(C[n+]1cn(C(F)F)c2ccccc21)c1ccc(OC(F)F)cc1.[Br-] | -53.7
34 | OC1(c2ccccc2)c2ccccc2-c2ncccc21 (stereo not drawn) | 5.63
35 | CCNC(=S)N1CCN(Cc2ccccc2)CC1.O=C(O)C(=O)O | -7.37
36 | COc1cccc(C(=O)N(C)CC2CCN(CCc3cccc(C(F)(F)F)c3)CC2)c1 | -70.3
37 | Cc1oc(-c2cccc(Cl)c2)nc1CN1CCC(C(=O)NCC2CCCO2)CC1 (stereo not drawn) | -31.8
38 | COc1ccc(C2CC(=O)N(CCC[NH+](C)CCc3ccc(OC)c(OC)c3)C2)cc1.O=C([O-])C(=O)[O-] (stereo not drawn) | -72.9
39 | Cc1ccc(C(=O)N/C(=C\c2ccc(F)cc2)C(=O)NCCN2CCOCC2)cc1 | -79.1
40 | Brc1ccc(CN2CCN(Cc3c[nH]c4ccccc34)CC2)cc1.O=C(O)C(=O)O | -22
41 | CCOc1ccc(NC(=O)CN2CCN(CC(=O)Nc3cccc(F)c3)CC2)cc1 | -97.2
42 | CC1(C)Cc2cccc(OCC(=O)N3CCN(c4ccccc4)CC3)c2O1 | -2.57

Row | SMILES | hERG current change (%, negative = inhibition) at 1uM [%]
43 | CC1CCc2c(sc(NC(=O)COC(=O)c3ccccc3NCc3ccco3)c2C#N)C1 (stereo not drawn) | 12.9
44 | CCOC(=O)N1CCC(NC(=O)c2cc(C(=O)Nc3ccc(OC)c(OC)c3)ccc2CO)CC1 | 4.41
45 | O=C(CSc1nc2ccccc2c(=O)n1CC1CCCO1)NCc1ccc2c(c1)OCO2 (stereo not drawn) | 9.71
46 | O=C(COc1ccc2c3c(c(=O)oc2c1)CCCC3)N1C[C@H]2C[C@@H](C1)c1cccc(=O)n1C2 | -6
47 | COc1ccc(CNCc2c(F)cccc2F)cc1OC.O=C(O)C(=O)O | 14.6
48 | O=C(CN1CCN(c2ccc(O)cc2)CC1)Nc1ccc(SC(F)F)cc1 | -78.4
49 | COc1ccccc1-c1noc(CSc2nc(C)cc(=O)[nH]2)n1 | 19.4
50 | CCOC(=O)N1CCC(NC(=O)C2CCCN(Cc3nc(-c4cccc(Cl)c4)oc3C)C2)CC1 (stereo not drawn) | -50.4
51 | CC(C)CCC(CCNCc1ccccn1)c1ccc(Cl)cc1 (stereo not drawn) | -40.7
52 | CCCN1CCN(CCCNC(=O)C2CCN(c3nnc(-n4c(C)ccc4C)s3)CC2)CC1 | 13.1
53 | CCN1CCCC(OC(=O)C(c2ccccc2)c2ccccc2)C1.Cl (stereo not drawn) | -53
54 | CC(C)(C)OC(=O)N/N=C\c1ccc(OC(=O)c2cccs2)cc1 | 9.49
55 | O=C(C[n+]1cccc2ccccc21)c1ccccc1.[Br-] | 8.9
56 | O=S(=O)(c1ccc(OCC(O)CN2CCC(Cc3ccccc3)CC2)cc1)N1CCOCC1 (stereo not drawn) | -10.3
57 | Cc1ccccc1NC(=O)CSc1ccc2nnc(-c3ccccn3)n2n1 | 7.85
58 | CCOC(=O)CSc1nnc(COc2cccc(C)c2)o1 | 10.6
59 | COc1ccc(NC(=O)c2ccc(S(=O)(=O)NCc3cccnc3)cc2)cc1 | -13.3
60 | COc1ccc2c(c1)C(=O)CC(c1ccc3c(c1)OCCO3)O2 (stereo not drawn) | 16.1
61 | Cc1cc(=O)c(C(=O)O)nn1-c1ccccc1 | 8.46
62 | N=c1c(C(=O)NCc2ccccc2)cc2c(=O)n3ccccc3nc2n1CCCN1CCOCC1 | -80.7
63 | CCCCNCC(O)(c1ccc(Cl)cc1)c1ccc(Cl)cc1 | -5.39

Row | SMILES | hERG current change (%, negative = inhibition) at 1uM [%]
64 | COc1ccc(CCN(C)C2CCCN(S(=O)(=O)c3ccc(C)cc3)C2)cc1OC (stereo not drawn) | -82.1
65 | CC(Oc1ccccc1)C(=O)NC1CCN(Cc2ccccc2)CC1 (stereo not drawn) | -5.84
66 | O=C(CC1Sc2ccccc2NC1=O)NNC(=O)Nc1ccc(Cl)cc1 (stereo not drawn) | 9.26
67 | CCOC(=O)C1(Cc2ccc(Cl)cc2)CCN(Cc2nccn2CC)CC1 | -57
68 | Cc1ccc(-n2c(SCC(=O)NCc3cccs3)nnc2-c2ccoc2C)cc1 | -16.5
69 | NC(=O)C1CCN(CC(=O)Nc2cc(S(=O)(=O)N3CCOCC3)ccc2N2CCCC2)CC1 | -1.18
70 | c1ccc(SCCOCCN2CCc3ccccc3C2)cc1 | -62.7
71 | Cc1ccc2nc3c(cc(C(=O)NC4CCCCC4)c(=N)n3C3CCCCC3)c(=O)n2c1 | -72.7
72 | Cc1nnsc1C(=O)Nc1ccc(S(=O)(=O)N2CCCCC2C)cc1 (stereo not drawn) | 12.5
73 | COc1ccc(CC2(CO)CCN(C(C)COc3ccccc3)CC2)cc1 (stereo not drawn) | -68.4
74 | O=C(O)C(Cc1c[nH]c2ccccc12)NS(=O)(=O)c1ccc(Cl)c(C(F)(F)F)c1 (stereo not drawn) | 7.86
75 | O=C(Nn1cnnc1)c1cc([N+](=O)[O-])cc([N+](=O)[O-])c1 | 5.11
76 | Cc1ccc(C)c2[nH]c(=O)c(CN(CCN3CCCC3)C(=O)Nc3cccc(Cl)c3)cc12 | -35.6
77 | C=CCn1c(SCC(=O)Nc2ccc(C(=O)OCC)cc2)nnc1-c1cccs1 | 12.3
78 | CN1CCN(C(=O)c2ccc3c(Cl)c4c(nc3c2)CCCC4)CC1 | -0.735
79 | CCn1cc(C(=O)NCC2CCCO2)c2cc(OC)c(OC)cc2c1=O (stereo not drawn) | 14.8
80 | CC(=O)c1cccc(CN2CCC(n3nccc3NC(=O)c3ccc4c(c3)OCO4)CC2)c1 | 6.25
81 | CCN1CCN(CCCNC(=O)CCC(=O)N2CCOc3ccc(Cl)cc32)CC1 | 6.48
82 | CCOC(=O)C1(CCOc2ccccc2)CCN(Cc2cccc(-n3cccn3)c2)CC1 | -68.5
83 | CCOC(=O)c1[nH]c2ccc(OC)cc2c1NC(=O)CCN1CCN(Cc2ccccc2)CC1 | -36
84 | Br.CC(C)(C)C(=O)CN1C2=NCCN2c2ccccc21 | 2.72
